A selection: hits, their analogues and other compounds. The true share with any hit is near 2.4%.
TLR4 MyD88 comp – inhibitors of human TLR4-MyD88 binding | O00206+Q99836 | AID 861 | HeLa CL3-4 TLR4/MyD88 BLA complementation, FRET ratio | inhibition, % at 8.4 µM | actives 0.18% (n = 200,000); in the data active = inhibition above about 25%
Target sequence (O00206 whole entry, looked up): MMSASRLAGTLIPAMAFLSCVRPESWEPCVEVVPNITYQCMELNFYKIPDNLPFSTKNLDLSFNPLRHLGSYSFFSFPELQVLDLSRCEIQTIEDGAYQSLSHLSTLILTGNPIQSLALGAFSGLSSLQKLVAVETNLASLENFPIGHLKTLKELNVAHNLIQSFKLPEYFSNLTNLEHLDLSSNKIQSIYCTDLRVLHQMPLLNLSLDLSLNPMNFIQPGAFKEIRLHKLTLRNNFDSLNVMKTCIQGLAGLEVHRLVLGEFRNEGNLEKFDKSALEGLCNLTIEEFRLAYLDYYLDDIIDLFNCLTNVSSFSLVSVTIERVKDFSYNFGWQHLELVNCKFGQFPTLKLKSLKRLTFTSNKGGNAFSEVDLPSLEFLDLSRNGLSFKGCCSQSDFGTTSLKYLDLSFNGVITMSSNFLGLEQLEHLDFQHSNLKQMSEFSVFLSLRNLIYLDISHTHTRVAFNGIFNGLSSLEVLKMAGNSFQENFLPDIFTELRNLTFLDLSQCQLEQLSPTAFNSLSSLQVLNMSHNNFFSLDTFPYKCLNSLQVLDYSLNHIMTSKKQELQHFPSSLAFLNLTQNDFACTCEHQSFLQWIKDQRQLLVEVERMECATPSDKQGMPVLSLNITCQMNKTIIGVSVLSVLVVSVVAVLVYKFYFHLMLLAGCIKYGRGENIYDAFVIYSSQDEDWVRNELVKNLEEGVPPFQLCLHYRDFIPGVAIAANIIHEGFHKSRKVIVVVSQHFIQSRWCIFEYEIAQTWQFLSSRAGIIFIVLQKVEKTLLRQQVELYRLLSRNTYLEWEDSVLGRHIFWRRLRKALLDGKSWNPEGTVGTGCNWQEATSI
Target sequence (Q99836 whole entry, looked up): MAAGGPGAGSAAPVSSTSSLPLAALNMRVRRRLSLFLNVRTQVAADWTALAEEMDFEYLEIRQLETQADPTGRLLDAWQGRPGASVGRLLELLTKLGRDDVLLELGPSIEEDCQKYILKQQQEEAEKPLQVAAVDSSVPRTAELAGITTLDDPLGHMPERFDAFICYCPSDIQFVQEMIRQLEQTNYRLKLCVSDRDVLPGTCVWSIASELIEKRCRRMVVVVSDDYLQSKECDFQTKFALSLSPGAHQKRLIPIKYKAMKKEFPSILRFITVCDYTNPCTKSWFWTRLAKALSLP
NOD2-RIPK2 inh – NOD2-RIPK2 protein interaction inhibition; inhibition, % at 4.98 µM; actives 0.38% (n = 360,000); CHO BLA complementation NOD2-RIPK2, CCF4 ratio; in the data active = inhibition above about 21%
TLR9-MyD88 block – inhibitors of human TLR9-MyD88 binding; actives 0.21% (n = 340,000); CHO BLA complementation TLR9-MyD88, CCF4 FRET ratio; AID 504734; inhibition, % at 4.98 µM;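 active = inhibition above the mean over all tested compounds plus 3 SD, cut at about 21% in these data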
HSF1 activator – increases HSF-1 driven luciferase reporter signal. NIH3T3-HGL HSF-1 luciferase reporter, MG132, 8 h; 100% = twice DMSO control signal. activation, % at 9 µM. actives 1.7% (n = 300,000);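 active = mean replicate activation of at least 50% with a set share of replicates each reaching 50%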
HSF1 inhib – HSF1 inhibition | NIH3T3-HGL HSE-luciferase, MG132-induced, luminescence 8 h; active compounds read low | activity change, negative = inhibition, % at 7.5 µM (by protocol) | actives 0.77% (n = 300,000) | AID 2098;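 active = more than half of replicate wells show activity change below -50%, luminescence cut by over half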;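 also: luciferase reports HSF-1 transcriptional activity via heat shock element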
Numbers stand for hits; 0 = inactive; - = no result shown.

SMILES | TLR4 MyD88 comp | NOD2-RIPK2 inh | TLR9-MyD88 block | HSF1 activator | HSF1 inhib
COC(=O)c1c(NC(=O)c2nn(C)cc2Cl)sc2c1CCCC2 | 0 | 0 | 0 | 58 | 0
CN(C)c1ccc(/C=N\Nc2nc(-c3ccccc3)cc(=O)[nH]2)cc1 | 0 | 0 | 0 | 0 | -73
Oc1ccccc1/C=N/NC(=S)NC1CC2CC1C1C=CCC21 (stereo not drawn) | - | 0 | 0 | 0 | 0
CC(=O)C1=C(C)NC(SCSc2ccccc2)=C(C#N)C1c1cccnc1 (stereo not drawn) | 0 | - | - | 0 | 0
COc1ccc(/C(C#N)=C/c2ccccn2)cc1 | - | 0 | 0 | 67.6 | 0
CC(=O)Nc1sc(C)c(C)c1C(=O)OCC(=O)Nc1ccccc1 | - | 0 | 0 | - | -
CC(C)CC1OC(C)Cc2[nH][nH]c(=O)c21 (stereo not drawn) | - | 0 | - | - | -
CCN(CC)c1ccc(NC(=S)NC(=O)c2ccco2)cc1 | 0 | 0 | 0 | 180 | 0
S=C(N/N=C/c1cccs1)NC1CC2CCC1C2 (stereo not drawn) | - | 0 | - | 64 | 0
COc1ccc2nc(Nc3ccccc3OC)sc2c1 | 0 | 0 | 0 | 73 | 0
CCOC(=O)c1[nH]c(=S)[nH]c1C | - | 0 | 0 | - | -
C=CCOCCN(CCOCC=C)C1=NS(=O)(=O)c2ccccc21 | 0 | 0 | 0 | 0 | -92
O=C1CSC(=S)N1/N=C/c1cc(Br)c(O)c(Br)c1 | - | 0 | 0 | 0 | 0
CCc1ccccc1-n1c(SCC(=O)Nc2ccc3c(c2)OCCO3)nc2[nH]ncc2c1=O | 0 | 0 | 0 | 0 | -68
N#C/C(=C\c1ccc(OCc2ccc(F)cc2)cc1)C(=O)Nc1cccc(C(=O)O)c1 | - | 0 | 0 | 0 | 0
CNc1ncc(C(=O)c2ccccc2)s1 | 0 | 0 | 0 | 57 | 0
O=S(=O)(Nc1ccc2c(c1)OCCO2)c1cccs1 | 0 | 0 | 0 | 0 | -63
O[C@@H]1C2CCCC1[C@]1(O)CCCCC1C2 (stereo partly drawn) | 0 | 0 | 0 | 53 | 0
CCCCCC[n+]1c(-c2ccccc2)csc1Nc1ccccc1 | 0 | 0 | 0 | 63 | 0
NCCCCC(=O)O | - | 0 | 0 | - | -
O=c1c(Cl)c(O)c2cccc3c4ccccc4n1c23 | 0 | 0 | 0 | 79 | 0
C#CCSc1nnc(-c2ccc(C)cc2)o1 | 0 | 0 | 0 | 61 | 0
CNC(=S)N/N=C/c1ccccc1Cl | 0 | 0 | 0 | 0 | 0
COc1ccc(N2Cc3ccccc3C2=O)cc1 | - | 0 | 0 | 54 | 0
CC1(C(=O)Nc2nccs2)CCN1C(=O)C1(c2ccccc2)CC1 (stereo not drawn) | - | 0 | - | - | -
SMILES | TLR4 MyD88 comp | NOD2-RIPK2 inh | TLR9-MyD88 block | HSF1 activator | HSF1 inhib
O=C(OCCN1CCN(c2ncc(C(F)(F)F)cc2Cl)CC1)c1ccc(Cl)cc1 | 0 | 0 | 0 | 0 | -80
Cc1cc(C)n2c(SCC(=O)Nc3ccccc3C#N)nnc2n1 | - | 0 | 0 | - | -
COc1ccc2nc(NC(=O)c3ccccc3O)sc2c1 | - | 0 | 0 | 103 | 0
COC(=O)CCC(=O)NNC(=O)c1cccc(Br)c1 | 0 | 0 | 0 | 0 | -66.6
S=C(NCc1ccccc1)NCc1ccco1 | - | 0 | 0 | 56 | 0
O=c1c2ccccc2cnn1-c1nc2ccccc2[nH]1 | 0 | 0 | 0 | 0 | -83
COc1cc(C(=O)Nc2ccn(C)n2)ccc1OC(F)F | - | 0 | 0 | - | -
O=C(N/N=C/c1cc([N+](=O)[O-])ccc1O)c1ccncc1 | - | 0 | 0 | 0 | -54.3
N#C/C(=C/c1ccc(N2CCOCC2)o1)c1ccc(Br)cc1 | 0 | 25 | 0 | 94 | 0
Nc1cc[n+](CC(=O)Nc2ccccc2)cc1 | 0 | 0 | 0 | 56 | 0
Cc1ccc(C)c(Nc2ncccc2C(=O)NCc2cccs2)c1 | 0 | 0 | 0 | 55 | 0
O=C(CSc1nccn1Cc1ccco1)Nc1cccc(F)c1 | - | 0 | 0 | 0 | -74.1
Clc1cccc(N/N=C(\Cc2nc3ccccc3[nH]2)c2ccccc2)c1 | 0 | 0 | 0 | 70 | 0
COc1ccc(C2c3c(ncn(CCCO)c3=N)Oc3ccc4ccccc4c32)cc1OC (stereo not drawn) | - | 0 | - | 0 | 0
S=C(NCc1ccco1)Nc1ccc(Cl)cc1Cl | 0 | 0 | 0 | 0 | 0
COc1ccc(/C=C(\NC(=O)c2ccccc2)C(=O)N/N=C/c2sccc2C)cc1 | 0 | 0 | 0 | 97 | 0
Nc1nc(Oc2ccc(F)cc2)c(Br)c(=O)[nH]1 | - | 0 | 0 | 0 | -64
c1ccc(CNc2nc(N3CCN(Cc4ccccc4)CC3)nc3ccccc23)cc1 | - | 0 | - | 0 | -55
Cc1ccc(-c2csc(Nc3ccccn3)n2)cc1 | - | 0 | 0 | 0 | 0
CCN(c1ccccc1)S(=O)(=O)c1cccc(C(=O)Nc2cccc(C)n2)c1 | - | 0 | 0 | - | -
COc1ccc(S(=O)(=O)Nc2cccc3c2O[C@H](CN(C)C(=O)Nc2c(C)noc2C)[C@@H](C)CN([C@H](C)CO)C3=O)cc1 | - | 0 | 0 | - | -
CN(C)c1ccc(C=NNc2nc3c([nH]2)c(=O)n(C)c(=O)n3C)cc1 | - | 0 | 0 | - | -
CC(=O)N(c1ccc2oc(=O)sc2c1)S(=O)(=O)c1ccc(C(=O)O)cc1 | - | 0 | 0 | 0 | -60
Cn1c(SCc2nc3ccccc3[nH]2)nnc1-c1cccnc1 | 0 | 0 | 0 | 0 | 0
Cc1ccc(CC(=O)Nc2cccc(C(=O)Nc3c(C)n(C)n(-c4ccccc4)c3=O)c2)cc1C | - | 0 | 0 | - | -
SMILES | TLR4 MyD88 comp | NOD2-RIPK2 inh | TLR9-MyD88 block | HSF1 activator | HSF1 inhib
O=[N+]([O-])c1cc2c(c(CSc3nnc(Nc4ccccc4)s3)c1)OCOC2 | 0 | 0 | 0 | 0 | 0
Fc1ccccc1CSc1nc2ncc(Br)cc2[nH]1 | 0 | 0 | 0 | 0 | 0
CCOc1ccc(OCCC(=O)OCC(=O)Nc2cc(OCC)c(N3CCOCC3)cc2OCC)cc1 | - | 0 | 0 | 111 | 0
CCOc1ccc(C(=O)C(CN2CCOCC2)c2ccccc2)cc1 (stereo not drawn) | 0 | 0 | 0 | 0 | 0
O=S1(=O)CC(N2CC=CC2)CN1Cc1cn(Cc2ccc(F)cc2)nn1 (stereo not drawn) | - | 0 | - | - | -
COc1ccc(NC(=O)CCSc2ccc(F)cc2)cc1 | 0 | 0 | 0 | 55 | 0
Cc1cccc(C(=O)Nc2ccc3ccccc3c2)c1 | - | 0 | 0 | 66 | 0
COc1ccc(N2C(=O)[C@H]3CCC=C[C@H]3[C@@H]2c2ccccc2Br)cc1 | - | 0 | 0 | - | -
Cc1ccc(NC(=S)Nc2cccc3ccccc23)cc1 | - | 0 | 0 | 0 | -80

Screening data as filed in PubChem BioAssay.
